Unmarked numbers belong to inactive results. How the calls were made is not given here.

Sequence of Pantothenate synthetase (Mycobacterium tuberculosis (strain ATCC 25618 / H37Rv)) (P9WIL5 whole entry, looked up): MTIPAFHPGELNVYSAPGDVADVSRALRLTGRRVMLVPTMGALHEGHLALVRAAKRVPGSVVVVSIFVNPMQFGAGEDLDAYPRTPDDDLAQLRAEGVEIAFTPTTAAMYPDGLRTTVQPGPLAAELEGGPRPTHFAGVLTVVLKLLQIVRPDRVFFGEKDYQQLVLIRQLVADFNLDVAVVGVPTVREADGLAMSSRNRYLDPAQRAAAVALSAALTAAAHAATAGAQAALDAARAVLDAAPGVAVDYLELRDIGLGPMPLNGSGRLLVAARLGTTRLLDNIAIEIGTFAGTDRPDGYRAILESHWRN

This assay addresses Pantothenate synthetase (Mycobacterium tuberculosis (strain ATCC 25618 / H37Rv)) (UniProt P9WIL5). Description: Coupled enzyme confirmation of inhibitors against recombinant Mtb PanC (AID 375).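 Further: 0% = full reaction with vehicle and 100% = no enzyme background.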 As to conditions: coupled enzyme assay; at 10 µM, hits give high values.
In the case of `CCOC(=O)c1[nH]c(C)c(C(=O)Nc2ccc(Cl)cc2)c1C`, the inhibition – broadly, how much of the control response was suppressed – was 0%.
With `CCn1c(SCC(N)=O)nnc1-c1ccc(S(=O)(=O)N2CCN(C)CC2)cc1`, the inhibition is 0%.
Regarding `O=S1(=O)Nc2c(ccc3cccnc23)-c2ccccc21`, the inhibition was 0%.
`COCCNC(=O)c1snc2ccc(Cl)cc12`: the inhibition is 0%.
Take `COc1ccc(C(=O)N2CCN(C3CCC(c4ccccc4)CC3)CC2)cc1OC` (configuration not stated): the inhibition was 2%.
`C/C=C(\CS(=O)(=O)c1ccccc1)S(=O)(=O)c1ccccc1`: the inhibition is 0%.
With `COc1ccc(C2CC(c3ccc(Cl)cc3Cl)Nc3nc(N)nn32)cc1` (configuration not stated) the figure was 0%.

Source of the values: PubChem BioAssay.
